VACV mCherry inh – vaccinia inhibition (mCherry reporter); Vaccinia virus mCherry reporter infection, fluorescence; AID 720579; hit rate 0.63% among 310,000; Potency, µM (doses to about 36.5 µM), inactives show at the highest dose activity change, negative = inhibition, most hits filed as inhibitors; calls by dose curve; tested in A549 cells; also: potency is read from the fitted curve at half-maximal effect; nearly all actives have a fitted effect of over 35% in size
Marburg entry inh – Marburg virus entry inhibition; Marburg virus pseudotyped entry inhibition, cell reporter; hit rate 1.8% among 300,000; Potency, µM (highest dose often 37.8 µM), without a hit: at the top dose activity change, negative = inhibition, hits mostly inhibitors; calls by dose curve; tested in HEK293 cells; also: potency is read from the fitted curve at half-maximal effect
Lassa entry inh – Lassa virus entry inhibition; Lassa virus pseudotype entry inhibition, cell reporter; Potency, µM (series often up to 37.9 µM), for inactives: at the top dose activity change, negative = inhibition, usual class: inhibitors; hit rate 1.2% among 300,000; calls by dose curve; tested in HEK293 cells; also: potency is read from the fitted curve at half-maximal effect; nearly all actives have a fitted effect of over 50% in size
HCMV antiviral – human cytomegalovirus inhibition | HFF cells, HCMV-luciferase reporter, 72 h; stronger effect = lower value | activity change, negative = inhibition, % at 57.5 µM | hit rate 4.5% among 410,000 | AID 1259415; in the data active = activity change below about -60%; inconclusive = no clear call, values can overlap the other calls; inactive = above about -39%
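Inhibition of viral replication was scored as loss of reporter luminescence in HFFs infected with HCMV-luciferase (MOI 1 PFU/cell) for 72 h; compounds tested at 2 doses, normalized to buffer and Salinomycin controls.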
HCV inh – HCV inhibition | Huh7.5.1 HCVcc-Cre infection, luciferase reporter, 44 h | Potency, µM (series often up to 41.8 µM), for inactives: top-dose activity change, negative = inhibition, usual class: inhibitors | hit rate 3.4% among 340,000 | AID 651820; active = well fitted inhibition curve with a large enough effect; inconclusive = small, poorly fitted or top-dose-only effect, or another doubt; inactive = no such curve, though single readings can be large or run the other way; also: potency is read from the fitted curve at half-maximal effect
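Luciferase read-out (15 sec integration) after a 15 min room-temperature substrate step quantifies HCVcc-Cre infection. Cells, 1,000 per well, had compound added 4 h post-plating, then virus at ~0.5 moi, and were cultured 44 h.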
Vaccinia Venus – vaccinia inhibition (Venus reporter). Vaccinia virus Venus reporter expression, fluorescence. Potency, µM (top dose mostly 36.5 µM), without a hit: at the highest dose activity change, negative = inhibition, usual class: inhibitors. hit rate 0.46% among 330,000. AID 720580; calls by dose curve; tested in A549 cells; also: potency is read from the fitted curve at half-maximal effect; nearly all actives have a fitted effect of over 30% in size
* hit, by the source's call; i = inactive; ? = inconclusive; · = not tested or not shown; [ ] = another dose, or the depositor's remark. Sampled rows, rich in hits. Any-hit rate of the full collection: about 7.8%. % is scaled to controls: 0 for no effect and ±100 for the full control effect.

SMILES	VACV mCherry inh	Marburg entry inh	Lassa entry inh	HCMV antiviral	HCV inh	Vaccinia Venus
Cc1cccc(N2CCN(C(=O)c3cn4ccccc4n3)CC2C)c1 (centres undefined)	-2%	?	-5%[46.1 µM]	-62*	-10%	-15%
O=C(OCC(=O)N1CCCc2ccccc21)c1cnc(Cl)c(Cl)c1	·	-7%	·	-4	5µM*	·
CC1CCC(NC(=O)c2ccc(CS(=O)(=O)c3ccc(Cl)cc3)o2)CC1 (centres undefined)	-9%	·	?	-7	·	-4%
CC(=O)N1CCCc2cc(S(=O)(=O)N3CCN(c4ccccc4F)CC3)ccc21	-5%	·	-10%[46.1 µM]	-27	·	-12%
CC1(C)N=C(N)N=C(N)N1c1ccc(OCCCOc2ccccc2)c(Cl)c1	?	·	·	-100*	?	?
COc1cccc(O)c1CN1CCC(C(=O)Nc2ccc(-c3cccc(C)c3)cc2)CC1	-21%	?	?	-31	1µM*	?
COc1cccc(OCc2cc(C(=O)NCc3cnc4ccccn34)no2)c1	·	·	·	?	8.9µM*	·
CCCCCn1c(=O)[nH]c2cc(C(=O)Nc3ccc(OC)c(OC)c3)ccc2c1=O	8%	?	1%[46.1 µM]	3	·	8%
COc1ccc(CNc2oc(COc3ccc(Cl)cc3)nc2C#N)cc1	i	-23%	7%	34	?	-15%
CCOc1cc(N2CCOCC2)c(OCC)cc1NC(=O)c1cc(C)cc(C)c1	-4%	-12%[46.1 µM]	?	-25	3.5µM*	-5%
O=C(Nc1ccc(-c2csc(-c3ccccc3)n2)cc1)c1ccccc1Cl	?	?	-18%	-67*	?	?
O=C(O)c1ccc(N=NNc2cccc([N+](=O)[O-])c2)cc1	?	?	?	61	32%	2%
Cc1ccc(Cl)cc1N1CCN(CCNC(=O)Nc2ccccc2Cl)CC1	-2%	6%[46.1 µM]	-10%[46.1 µM]	10	·	-22%
C=C(C)c1cccc(C(C)(C)NC(=O)Nc2ccc(C(N)=O)cc2)c1	i	?	0%[46.1 µM]	-67*	-18%	-14%
Cc1nc(CN(C)C(=O)c2cc(COc3ccc4ncccc4c3)on2)cs1	-9%	?	?	-65*	?	-18%
CCCN(CCC)c1ncnc2nc[nH]c12	?	·	·	-88*	-5%	-27%
Cc1ccccc1C(=O)Nc1ccc(-c2nc3ccc(C(=O)c4ccccc4)cc3[nH]2)cc1	·	?	?	?	11µM*	?
CC(C)N(C(=O)[C@H]1CC(CC(=O)NCCC2=CCCCC2)C(=O)N2CCc3c([nH]c4ccccc34)[C@]12C)C(C)C (some centres undefined)	-12%	·	·	-3	0.56µM*	-11%
CC(C)c1ccc(C(=O)N/N=C/c2cccc(Cl)c2Cl)cc1	i	0%[46.1 µM]	10%	-5	10%	-9%
COc1ccc(-c2nc3ccc(C(=O)NCc4ccccc4)cc3nc2-c2ccc(OC)cc2)cc1	-29%	·	19%[46.1 µM]	-5	·	-21%
COc1cccc(-c2c(NC(=O)c3ccco3)oc3ccc(Cl)cc3c2=O)c1	-28%	1%[46.1 µM]	13%[46.1 µM]	-29	7%	-15%
C/C(=N\NC(=O)COc1ccc(C(C)(C)C)cc1)c1cc2ccccc2o1	i	10µM*	3.2µM*	-38	10%	-10%
Cc1ccc(-n2nc(C(=O)N3CCN(c4cccc(C(F)(F)F)c4)CC3)c3c4ccccc4n(C)c3c2=O)cc1	-2%	-2%[46.1 µM]	1%[46.1 µM]	25	·	4%
Cc1ccc(C(=O)NC(=S)Nc2ccc(N3CCN(C(=O)c4ccco4)CC3)cc2)cc1	-20%	9%	-6%	?	11µM*	-30%
CCn1nc(C)c(CCN(C)C(=O)Nc2cc(Cl)ccc2C)c1C	-2%	·	9%[46.1 µM]	12	·	12%
SMILES	VACV mCherry inh	Marburg entry inh	Lassa entry inh	HCMV antiviral	HCV inh	Vaccinia Venus
COc1ccccc1-c1cc2nc(-c3ccccc3)cc(N3CCN(C(=O)c4ccco4)CC3)n2n1	?	·	·	-100*	·	?
COC(=O)[C@@H]1[C@@H](CO)[C@@H]2Cn3c(ccc(Br)c3=O)[C@@H]2N1C(=O)Cc1cccnc1	·	·	·	-5	·	·
Cc1cccc(CNC(=O)Cc2csc3ccccc23)c1	-12%	?	3%[46.1 µM]	40	·	-11%
COC(=O)c1ccc(SCC(=O)NCc2ccccc2)c([N+](=O)[O-])c1	-3%	-4%[46.1 µM]	-23%[46.1 µM]	42	14µM*	-5%
O=C(CSc1nnc(NC(=O)C2CC2)s1)Nc1ccccc1Cl	4%	?	·	-63*	24%	-3%
C/C(=N\NC(=O)c1cc2ccccc2cc1O)c1ccccn1	?	?	?	-99*	3.2µM*	-9%
COc1ccc(-c2n[nH]c(C)c2-c2cscn2)c(O)c1	?	·	·	?	-14%	-10%
COc1ccc(NS(=O)(=O)c2cc(NC(=O)C3CCCO3)ccc2N2CCCCC2)cc1 (centres undefined)	-16%	?	?	-64*	?	-9%
N#C/C(=C/c1ccccc1[N+](=O)[O-])c1nnc2n1CCCCC2	-4%	17%	3%	-60*	-13%	-15%
Cc1nn(C)c(C)c1S(=O)(=O)N1CCC(C(=O)NCCC2=CCCCC2)CC1	6%	0%	·	?	-10%	-10%
COc1ccc(-c2c3c(nc4sc5c(=O)[nH]c(C)nc5c24)CCC3)cc1	·	?	8%	-88*	4%	-9%
CC(=O)c1c(C)nc2ccccn12	·	0%	·	-30	18%	·
COc1ccc(-c2c[n+](CC(=O)OC3CC(C)CCC3C(C)C)c3n2CCC3)cc1 (centres undefined)	·	·	·	-100*	?	·
CC(=O)Nc1ccc(NC(=O)C2CCCN(C(=O)c3ccc(Cl)cc3)C2)cc1 (centres undefined)	-20%	-10%[46.1 µM]	·	-12	21%	-9%
CCc1cccc(NC(=O)c2cccc3c2C(=O)N(CC2CCCO2)C3)c1 (centres undefined)	-1%	·	·	-30	11µM*	9%
COc1cc(-c2cnc3c(NC=O)cc(-c4ccccc4Cl)cn23)cc(OC)c1OC	?	·	·	-77*	·	?
Cc1cc(N2CCN(C(=O)c3ccco3)CC2)n2ncc(-c3ccccc3)c2n1	·	?	-20%	210	-3%	-18%
COc1ccc(C)cc1NC(=O)COC(=O)c1c(C)nn(-c2ccccc2)c1C	·	·	·	-32	13µM*	·
CCN1CCCC1CNC(=O)C1=C(OC)CC(N(C)C)=C(NC(C)=O)C1 (centres undefined)	·	-21%	·	·	·	·
O=C(Nc1ccc2ccccc2c1)C(c1ccccc1)C1CCCC1 (centres undefined)	·	?	2.6µM*	?	?	·
C=C(C)c1cccc(C(C)(C)NC(=O)NCc2ccc(OC)c(OC)c2)c1	·	?	0%	-35	11µM*	·
Cc1ccnc(NC(=O)c2cccc(S(=O)(=O)N3CCOCC3)c2)c1	i	0%	10%	17	-8%	-7%
Cc1csc(=Nc2cccnc2)n1Cc1ccco1	-5%	22%[46.1 µM]	?	-34	0.56µM*	-15%
O=C(O)c1ccc([N+](=O)[O-])c(CS(=O)(=O)c2ccccc2)c1	-6%	7%	-12%	-28	-1%	-26%

Compound activity: PubChem, National Center for Advancing Translational Sciences (NCATS)
